From PubChem
Vaccinia Venus: qHTS for Stage-Specific Inhibitors of Vaccinia Orthopoxvirus: Venus Reporter Primary qHTS; Vaccinia virus Venus reporter expression, fluorescence; Potency, µM (top dose mostly 36.5 µM), for inactives: at the highest dose activity change, negative = inhibition, hits mostly inhibitors; 0.46% of 330,000 active; calls by dose curve; tested in A549 cells; note: nearly all actives have a fitted effect of over 30% in size
Vaccinia mCherry: qHTS for Stage-Specific Inhibitors of Vaccinia Orthopoxvirus: mCherry Reporter Primary qHTS; Vaccinia virus mCherry reporter infection, fluorescence; 0.63% of 310,000 active; Potency, µM (series often up to 36.5 µM), for inactives: top-dose activity change, negative = inhibition, most hits filed as inhibitors; calls by dose curve; tested in A549 cells; note: nearly all actives have a fitted effect of over 35% in size
HCV inh: qHTS Assay for Inhibitors of Hepatitis C Virus (HCV) | Huh7.5.1 HCVcc-Cre infection, luciferase reporter, 44 h | AID 651820, 2012 | 3.4% of 340,000 active | Potency, µM (doses to about 41.8 µM), inactives show top-dose activity change, negative = inhibition, actives largely listed as inhibitors; active = well fitted inhibition curve with a large enough effect; inconclusive = small, poorly fitted or top-dose-only effect, or another doubt; inactive = no such curve, though single readings can be large or run the other way
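Compounds are dispensed onto cells plated 4 h earlier at 1,000 per well, with HCVcc-Cre virus (about 0.5 moi) added next. Following 44 h of culture, luminescent signal is measured for 15 sec after 15 min with substrate at room temperature.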
LASV entry inh: qHTS for Inhibitors of binding or entry into cells for Lassa Virus. Lassa virus pseudotype entry inhibition, cell reporter. Potency, µM (series often up to 37.9 µM), inactives show top-dose activity change, negative = inhibition, usual class: inhibitors. 1.2% of 300,000 active. AID 540256, 2011; calls by dose curve; tested in HEK293 cells; note: nearly all actives have a fitted effect of over 50% in size
MARV entry inh: qHTS for inhibitors of binding or entry into cells for Marburg Virus | Marburg virus pseudotyped entry inhibition, cell reporter | Potency, µM (doses to about 37.8 µM), inactives show top-dose activity change, negative = inhibition, most hits filed as inhibitors | 1.8% of 300,000 active; calls by dose curve; tested in HEK293 cells
An asterisk follows results filed as active; i = inactive; ? = inconclusive; . = no result shown; ! = a repeat was not active; [ ] = dose if it differs, or a comment. A selection: hits, their analogues and other compounds. The true share with any hit is near 4.6%. % is set by controls: 0 for no effect and ±100 for the full control effect; potency is the fitted concentration of half-maximal effect.

SMILES	Vaccinia Venus	Vaccinia mCherry	HCV inh	LASV entry inh	MARV entry inh
CCC(=O)/C=C1/Sc2ccccc2N1CC	?	.	-14%	-3%	18%
CCc1ccc(C(=O)c2cn(CC(=O)Nc3ccc4c(c3)OCO4)c3ccc(F)cc3c2=O)cc1	-18%	-18%	.	-30%[46.1 µM]	-22%[46.1 µM]
CCOC(=O)c1sc(NC(=O)CSc2nnc(-c3ccco3)n2CC)c(C(=O)OCC)c1C	0%	i	10µM*!	-13%	?
Cc1cc(C)c(OCC(=O)N(Cc2ccc(N(C)C)cc2)CC2CCCO2)c(C)c1 (stereo not drawn)	-21%	-15%	.	?	-20%[46.1 µM]
CCOC(=O)C(NC(C)=O)C(O)c1ccc([N+](=O)[O-])cc1 (stereo not drawn)	-28%	-3%	9%	-1%[46.1 µM]	1%[46.1 µM]
Cc1[nH]n(-c2ccccc2)c(=O)c1/C=N/Nc1nncc(-c2ccccc2)n1	?	4µM*	0.56µM*	4.1µM*	4.1µM*
COc1ccc(OCC(=O)Nc2cccc3ncccc23)cc1	-16%	.	20%	0%	-6%
O=C(CSc1nc(-c2cccs2)cc(C(F)(F)F)n1)Nc1cc(OCC(F)(F)F)cc([N+](=O)[O-])c1	-30%	-6%	?	?	7.1µM*
COc1ccccc1NC(=O)Cn1c(=O)n(Cc2cccs2)c(=O)c2cccnc21	-18%	-13%	.	.	3%[46.1 µM]
Cc1cc(/C=N/n2cnnc2)c(C)n1-c1ccccc1	-11%	.	-5%	-6%	7%[46.1 µM]
COCc1[nH]nc2c1[C@@H](c1sccc1C)C(C#N)=C(N)O2	.	.	.	.	-12%
COc1ccc(C(=O)C[n+]2cc(Br)cc(Br)c2)cc1	-19%	-2%	.	.	.
Cc1ccc(S(=O)(=O)N2CCOCC2)cc1C(=O)NCCN1C(=O)S/C(=C\c2ccccc2Cl)C1=O	?	?	13µM*	?	?
O=C(Nc1cccc(Cl)c1)N(CCN1CCOCC1)Cc1cccc(Cl)c1	-21%	-13%	?	10%	-11%
O=C(NC(CC1=CCCCC1)c1ccc2ccccc2c1)C(F)(F)F (stereo not drawn)	.	.	.	.	-17%[14.2 µM]
CCCn1c(O)c(/C=C2\C=NN=C2c2ccccc2)sc1=S	.	.	10µM*	?	?
S=C(NNc1nc(Nc2ccccc2)nc(N2CCCCC2)n1)NC1CCCCC1	-9%	-16%	?	-6%	10µM*
O=c1oc(Cl)c(Cl)c2c1CCCC2	.	.	.	.	-28%
CC1C(=O)N2CCCc3cc(NC(=O)C(=O)NCCc4ccc(F)cc4)cc1c32 (stereo not drawn)	-20%	-19%	11µM*	-20%	6%[46.1 µM]
COc1ccc(CCN2C(=O)c3[nH]nc(-c4ccccc4O)c3C2c2cccc(Cl)c2)cc1 (stereo not drawn)	?	2%[1.46 µM]	?	?	?
CCOCCCNC(=O)c1c(NC(=O)c2cc(=O)c3ccccc3o2)sc2c1CCC2	-14%	i	.	?	-1%[46.1 µM]
O=C(Nc1ccc2c(c1)OCO2)c1cc(-c2ccc(O)cc2)on1	-13%	-18%	?	6%[46.1 µM]	7.9µM*
COc1ccccc1NC(=O)CSc1nnc(-c2ccccc2C)o1	-2%	-6%	.	?	?
COc1ccc(NS(=O)(=O)c2cccc(NC(=O)c3ccc(S(=O)(=O)N4CCCCCC4)cc3)c2)cc1	?	?	?	8.2µM*	3.5µM*
CCO[C@H]1OC(C(=O)NCc2nc3ccccc3[nH]2)=C[C@@H](c2csc3ccccc23)[C@@H]1CCCO	-19%	11%	1µM*	.	.
Oc1cc(O)cc(/C=C/c2ccc(O)c(O)c2)c1	-16%	-25%	0.56µM*	4.1µM*	?
Cc1cc(NC(=O)c2cccc(COc3ccc(Br)cc3)c2)no1	-25%	i	?	13µM*	7.3µM*
O=c1[nH]c2ccc(Cl)cc2c(-c2ccccc2)c1N1CCN(c2ccccn2)CC1	-18%	-5%	?	?	2.3µM*
CCC(=O)N[C@@H]1c2ccccc2C2(CCN(Cc3cnc(N(C)C)s3)CC2)[C@H]1OC	-3%	-13%	.	.	.
